This is part of a sample that, as a whole, favours compounds with a hit. Of some 83,000 tested, about 20% had one in any assay.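 Growth was measured after 48 h exposure to one concentration of compound in 96-well plates. Values under 10 count as active.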 A number with no mark means an inactive call. Active and inactive are the calls of the source.
Columns and labels:
Assay in all cases: NCI-60 one-dose screen, 48 h (100 = growth as untreated, 0 = no growth, -100 = all killed)
Conditions in all cases: 10 µM unless noted
[1] = test system: HCT-15 colon
[2] = test system: HT29 colon
[3] = test system: SNB-75 CNS
[4] = test system: SNB-19 CNS
[5] = test system: U251 CNS
[6] = test system: PC-3 prostate
[7] = test system: SK-MEL-5 melanoma
[8] = test system: UACC-62 melanoma
[9] = test system: LOX IMVI melanoma
[10] = test system: SK-MEL-28 melanoma
[11] = test system: SK-MEL-2 melanoma
[12] = test system: EKVX NSCLC
[13] = test system: SN12C renal
[14] = test system: UO-31 renal
[15] = test system: TK-10 renal
[16] = test system: ACHN renal
[17] = test system: CAKI-1 renal
[18] = test system: A498 renal
[19] = test system: HL-60(TB) leukemia
[20] = test system: CCRF-CEM leukemia

Row | SMILES | growth [1] | growth [2] | growth [3] | growth [4] [%] | growth [5] | growth [6] [%] | growth [7] | growth [8] | growth [9] | growth [10] [%] | growth [11] | growth [12] [%] | growth [13] [%] | growth [14] [%] | growth [15] [%] | growth [16] | growth [17] [%] | growth [18] | growth [19] | growth [20]
1 | OCCN=Cc1c[nH]c2ccccc12 | 105% | 102% | 75% | 101 | 103% | 90.5 | 103% | 90.9% | 95.2% | 111 | 109% | 93.8 | 93.3 | 75.7 | 122 | 94.3% | 80.4 | 107% | 101% | 114%
2 | CC1(C)C=Cc2c(ccc3c2[N+]([O-])=C2C3=C[C@@]34NC(=O)[C@]5(CCCN5C3=O)C[C@@H]4C2(C)C)O1 | 46.8% | 24.6% | 62.1% | 50.7 | 35.3% | 45.5 | 19.2% | 64.6% | 27.6% | 71.1 | 69.8% | 34.3 | 30.7 | 73.5 | 83.1 | 39.7% | 27 | 69% | 33.6% | 14.2%
3 | C/C(=C\c1ccn(-c2ccc(N)cc2F)n1)[C@@H]1C[C@@H]2O[C@]2(C)CCC[C@H](C)[C@H](O)[C@@H](C)C(=O)C(C)(C)[C@@H](O)CC(=O)O1 | 14% | 13.1% | -6.93% (active) | 26 | 18.9% | 17 | 8.85% (active) | 11.6% | 27.3% | 54.5 | 13.5% | 46.7 | 29.3 | 29.1 | 48.3 | 38.9% | 41.4 | 0.324% (active) | 3.32% (active) | 12.9%
4 | COC(=O)[C@@H](C)C[C@H](Cc1ccccc1)NC(=O)c1cccc([C@@H](C[C@H](C(C)C)N(C)C(=O)[C@@H](NC(=O)[C@H]2CCCCN2C)C2CC2)OC(C)=O)n1 | 8.07% (active) | -8.46% (active) | 27.6% | 30 | 4.48% (active) | 18.8 | -22.6% (active) | 41.4% | 12.2% | 62 | 44.2% | 54.6 | 28.7 | 40.6 | 23.9 | 24.7% | 25.7 | -4.08% (active) | -38.2% (active) | 16%
5 | CC[C@H](C)[C@H](NC(=O)[C@H]1CCCCN1C)C(=O)N(C)[C@H](C[C@@H](OC(C)=O)c1nc(C(=O)N[C@@H](Cc2ccccc2)C[C@H](C)C(=O)O)cs1)C(C)C | 9.59% (active) | -18.7% (active) | 31.4% | 36.7 | 15% | 26.1 | -71.7% (active) | 52.8% | 9.84% (active) | 50.6 | 2.53% (active) | 38.4 | 47.5 | 38.2 | 22.8 | 14.3% | 35.9 | -2.03% (active) | -29.8% (active) | 7.95% (active)
6 | Cc1cc[c-]cc1.Fc1c[c-]c(-c2ccccn2)c(F)c1.N#CCC[PH+](CCC#N)c1ccccc1.[Pt+2] | 22.1% | 37.2% | 49.9% | 62.3 | 56.9% | 29.4 | 68.6% | 9.83% (active) | -2.55% (active) | 42.7 | 59.4% | 56.8 | 23.9 | 24.7 | 106 | 6.91% (active) | 14.8 | 52.3% | 2.54% (active) | 10%

— PubChem BioAssay (NCI)
